# Reference: ChEMBL document CHEMBL5606460, “ASAP - DENV-2 NS2B-NS3 protease fluorescence single point” (2024)
# Hit rate of the full screen: of about 2,000 compounds, about 110 (5.5%) showed an effect of 50% or more. Many of the other results were omitted from the sample, so strong results are more common in it than they were.
# Biological target: Genome polyprotein (dengue virus type 2) (UniProt P29990)
# [1] = Thailand/16681/1984, Concentration 25.0 uM, Number of replicates 1.0
structure (smiles),measurement,setting,value
CC(C)(CO)NC(=O)c1cc(Cl)cc(NS(=O)(=O)c2ccccc2)c1,inhibition,"Thailand/16681/1984, Concentration 49.5 uM, Number of replicates 2.0, Standard deviation 0.43077113751226487 %",-5.72%
same,inhibition,"Thailand/16681/1984, Concentration 99.01 uM, Number of replicates 2.0, Standard deviation 0.028975789763845603 %",-4.57%
same,inhibition,"Thailand/16681/1984, Concentration 198.0 uM, Number of replicates 2.0, Standard deviation 1.4999717780869397 %",-2.99%
O=Cc1ccc(N2CCC(C(=O)NCc3cc(C(F)(F)F)ccc3C(F)(F)F)CC2)cc1,inhibition,[1],1.04%
Cn1cnc2[nH]c(C(=O)N3CC[C@H](c4c[nH]c5ccccc45)C3)cc21,inhibition,"Thailand/16681/1984, Concentration 49.5 uM, Number of replicates 2.0, Standard deviation 2.003876801484884 %",-2.49%
same,inhibition,"Thailand/16681/1984, Concentration 99.01 uM, Number of replicates 2.0, Standard deviation 1.2772748269322285 %",-1.94%
same,inhibition,"Thailand/16681/1984, Concentration 198.0 uM, Number of replicates 2.0, Standard deviation 1.685869304282425 %",-0.105%
O=Cc1ccc(N2CCC(C(=O)Nc3ccc([N+](=O)[O-])cc3Cl)CC2)cc1,inhibition,[1],23.5%
O=Cc1ccc(N2CCC(C(=O)Nc3cc(Cl)cc([N+](=O)[O-])c3O)CC2)cc1,inhibition,[1],90.5%
O=Cc1ccc(N2CCC(C(=O)Nc3cc(Cl)c(F)c(Cl)c3)CC2)cc1,inhibition,[1],13.1%
O=Cc1ccc(N2CCC(C(=O)Nc3ccc(O)cc3[N+](=O)[O-])CC2)cc1,inhibition,[1],24.5%
O=Cc1ccc(N2CCC(C(=O)Nc3c(Cl)cc(Cl)cc3Br)CC2)cc1,inhibition,[1],13.4%
O=Cc1ccc(N2CCC(C(=O)Nc3cc(Cl)cc(Cl)c3O)CC2)cc1,inhibition,[1],98.2%
O=Cc1ccc(N2CCC(C(=O)Nc3cc(Cl)ccc3Br)CC2)cc1,inhibition,[1],13.8%
O=Cc1ccc(N2CCC(C(=O)Nc3cc(Cl)c(O)c(Cl)c3)CC2)cc1,inhibition,[1],100%
O=Cc1ccc(N2CCC(C(=O)Nc3ccc(Cl)c(Cl)c3)CC2)cc1,inhibition,[1],11.8%
c1cnc2c(C3CCN(Cc4cnn5ccccc45)CC3)c[nH]c2c1,inhibition,"Thailand/16681/1984, Concentration 49.5 uM, Number of replicates 2.0, Standard deviation 1.316281988110152 %",-4.72%
same,inhibition,"Thailand/16681/1984, Concentration 99.01 uM, Number of replicates 2.0, Standard deviation 2.2605015442223797 %",-3.44%
same,inhibition,"Thailand/16681/1984, Concentration 198.0 uM, Number of replicates 2.0, Standard deviation 0.9691516929362414 %",-2.08%
O=Cc1ccc(N2CCC(C(=O)N3CCN(C(=O)Cc4ccccc4)CC3)CC2)cc1,inhibition,[1],12.3%
CN(C)C1(CNC(=O)C2CCN(c3ccc(C=O)cc3)CC2)CCOCC1,inhibition,[1],12.1%
NCc1ncc(C(=O)Nc2ccccc2N2CCC(CO)CC2)c(C(F)(F)F)n1,inhibition,"Thailand/16681/1984, Concentration 49.5 uM, Number of replicates 2.0, Standard deviation 1.1543273279104322 %",2.58%
same,inhibition,"Thailand/16681/1984, Concentration 99.01 uM, Number of replicates 2.0, Standard deviation 0.2964400275887672 %",4.99%
same,inhibition,"Thailand/16681/1984, Concentration 198.0 uM, Number of replicates 2.0, Standard deviation 0.14686490832106133 %",6.91%
NCc1cccc(NC(=O)[C@H]2CN(C(=O)OCc3ccccc3)CC23CCOCC3)c1,inhibition,"Thailand/16681/1984, Concentration 49.5 uM, Number of replicates 2.0, Standard deviation 3.4820905640560142 %",-2.83%
same,inhibition,"Thailand/16681/1984, Concentration 99.01 uM, Number of replicates 2.0, Standard deviation 3.010767204046265 %",-1.08%
same,inhibition,"Thailand/16681/1984, Concentration 198.0 uM, Number of replicates 2.0, Standard deviation 2.6769829613344203 %",-0.776%
O=Cc1ccc(N2CCC(C(=O)Nc3ccc(OC(F)(F)F)cc3Cl)CC2)cc1,inhibition,[1],13.6%
COc1cc(COc2cncnc2)nc(N2CCNCC2)n1,inhibition,"Thailand/16681/1984, Concentration 49.5 uM, Number of replicates 2.0, Standard deviation 3.306986633712837 %",-2.35%
same,inhibition,"Thailand/16681/1984, Concentration 99.01 uM, Number of replicates 2.0, Standard deviation 2.7720530174645646 %",-0.505%
same,inhibition,"Thailand/16681/1984, Concentration 198.0 uM, Number of replicates 2.0, Standard deviation 2.4477408574870583 %",0.524%
O=C(NCc1c[nH]nn1)c1cc(Cl)ccc1NS(=O)(=O)c1ccc(Oc2ccccc2Cl)cc1,inhibition,"Thailand/16681/1984, Concentration 49.5 uM, Number of replicates 2.0, Standard deviation 0.023138282657692737 %",75.2%
same,inhibition,"Thailand/16681/1984, Concentration 99.01 uM, Number of replicates 2.0, Standard deviation 0.008898717007196123 %",63.2%
same,inhibition,"Thailand/16681/1984, Concentration 198.0 uM, Number of replicates 2.0, Standard deviation 0.06140627240643217 %",36.5%
Cc1ccc(CNC(=O)c2cc(Cl)ccc2NS(=O)(=O)c2ccc(Oc3ccccc3Cl)cc2)s1,inhibition,"Thailand/16681/1984, Concentration 49.5 uM, Number of replicates 2.0, Standard deviation 0.032039697063193553 %",83.2%
same,inhibition,"Thailand/16681/1984, Concentration 99.01 uM, Number of replicates 2.0, Standard deviation 0.20602188771616411 %",78.6%
same,inhibition,"Thailand/16681/1984, Concentration 198.0 uM, Number of replicates 2.0, Standard deviation 0.539307027447943 %",69.5%
O=C(NCc1cocn1)c1cc(Cl)ccc1NS(=O)(=O)c1ccc(Oc2ccccc2Cl)cc1,inhibition,"Thailand/16681/1984, Concentration 49.5 uM, Number of replicates 2.0, Standard deviation 0.2927162692291327 %",78.5%
same,inhibition,"Thailand/16681/1984, Concentration 99.01 uM, Number of replicates 2.0, Standard deviation 0.11144031356026086 %",70.2%
same,inhibition,"Thailand/16681/1984, Concentration 198.0 uM, Number of replicates 2.0, Standard deviation 0.4940824474713894 %",60.8%
COc1cccc(Cn2cc(C3CCNCC3)c(C)n2)n1,inhibition,"Thailand/16681/1984, Concentration 49.5 uM, Number of replicates 2.0, Standard deviation 0.5897033629115713 %",-3.33%
same,inhibition,"Thailand/16681/1984, Concentration 99.01 uM, Number of replicates 2.0, Standard deviation 0.7206939136220955 %",-3.64%
same,inhibition,"Thailand/16681/1984, Concentration 198.0 uM, Number of replicates 2.0, Standard deviation 2.0772079346215944 %",-3.79%
CCCCCC(=O)N[C@H](C(=O)N1CCC[C@@H](N)C1)c1ccc(OCc2ccccc2)cc1,inhibition,"Thailand/16681/1984, Concentration 49.5 uM, Number of replicates 2.0, Standard deviation 1.275572557867722 %",-0.123%
same,inhibition,"Thailand/16681/1984, Concentration 99.01 uM, Number of replicates 2.0, Standard deviation 1.3300520589416613 %",0.674%
same,inhibition,"Thailand/16681/1984, Concentration 198.0 uM, Number of replicates 2.0, Standard deviation 1.6287502093065211 %",2.04%
O=Cc1ccc(N2CCC(C(=O)NCCc3cccc4ccccc34)CC2)cc1,inhibition,[1],11.1%
Cc1cc(CO)c2cccc(Cc3ccccc3C(=O)NCc3c(C)noc3C)c2n1,inhibition,"Thailand/16681/1984, Concentration 49.95 uM, Number of replicates 2.0, Standard deviation 0.3226747127660098 %",-0.757%
same,inhibition,"Thailand/16681/1984, Concentration 99.9 uM, Number of replicates 2.0, Standard deviation 0.21847019123152348 %",0.39%
COc1ccc(F)c(-c2nn(C)cc2NC(=O)c2ccccc2C(F)(F)F)c1,inhibition,"Thailand/16681/1984, Concentration 49.5 uM, Number of replicates 2.0, Standard deviation 3.583319549695768 %",-2.64%
same,inhibition,"Thailand/16681/1984, Concentration 99.01 uM, Number of replicates 2.0, Standard deviation 4.648656873158677 %",-2.47%
same,inhibition,"Thailand/16681/1984, Concentration 198.0 uM, Number of replicates 2.0, Standard deviation 3.7890463989356435 %",-2.09%
COc1ccc(F)cc1-c1ccccc1C(=O)Nc1cnn(C)c1,inhibition,"Thailand/16681/1984, Concentration 49.5 uM, Number of replicates 2.0, Standard deviation 2.2581672831644526 %",-4.25%
same,inhibition,"Thailand/16681/1984, Concentration 99.01 uM, Number of replicates 2.0, Standard deviation 1.9365380229757554 %",-2.49%
same,inhibition,"Thailand/16681/1984, Concentration 198.0 uM, Number of replicates 2.0, Standard deviation 2.756548372009165 %",-2.95%
Cn1cc(NC(=O)c2ccccc2C(F)(F)F)c(-c2ccc(CO)cc2)n1,inhibition,"Thailand/16681/1984, Concentration 49.5 uM, Number of replicates 2.0, Standard deviation 2.3161186941047496 %",-4.04%
same,inhibition,"Thailand/16681/1984, Concentration 99.01 uM, Number of replicates 2.0, Standard deviation 3.5021876776391307 %",-2.8%
same,inhibition,"Thailand/16681/1984, Concentration 198.0 uM, Number of replicates 2.0, Standard deviation 4.667974048773386 %",-3.05%
N#Cc1cccc(NC(=O)[C@@H](NC(=O)c2ccc(Oc3ccc(C(F)(F)F)cc3)cc2)c2ccc(OCc3ccccc3)cc2)c1,inhibition,"Thailand/16681/1984, Concentration 49.5 uM, Number of replicates 2.0, Standard deviation 0.9263674997821656 %",-5.09%
same,inhibition,"Thailand/16681/1984, Concentration 99.01 uM, Number of replicates 2.0, Standard deviation 0.4269393146330484 %",-4.04%
same,inhibition,"Thailand/16681/1984, Concentration 198.0 uM, Number of replicates 2.0, Standard deviation 0.9636779131327375 %",-5.31%
